Data taken from PubChem BioAssay AID2238 (Southern Research Specialized Biocontainment Screening …, 2010).
Active and inactive are the calls of the source. No rule for the calls is given here.

Assay: West Nile virus CPE inhibition, SAR follow-up, cell-based, synthesized analogs (AID 2238)
Settings: max CPE inhibition: measured here: maximum CPE inhibition observed, at 40 µM, stronger effect = higher value unless noted

| Compound | max CPE inhibition | outcome |
| --- | --- | --- |
| COc1ccc(-c2csc(N(C)C(=O)c3ccccc3Cl)n2)cc1 | 1.16% [measured here: maximum CPE inhibition observed, at 5 µM, stronger effect = higher value] | inactive |
| O=c1c2c(F)cccc2nc2n1CCC2 | 1.51% | inactive |
| COc1ccc(NC(=O)CSc2nc3ccccc3c(=O)n2-c2ccc(F)cc2)cc1 | 2.96% | inactive |
| CC1(O)c2cc(Br)ccc2N=C2CCCN21 (stereo not given) | 1.3% [measured here: maximum CPE inhibition observed, at 0.16 µM, stronger effect = higher value] | inactive |
| COc1ccc(-c2csc(NC(=O)c3ccccc3F)n2)cc1 | 1.03% | inactive |
| COc1ccc(-c2csc(NC(=O)c3cccc(Cl)c3)n2)cc1 | 1.98% | inactive |
| O=C(Nc1nc(-c2ccc(Cl)cc2)cs1)c1ccc(I)cc1 | 0.78% | inactive |
| CCCN(C(=O)c1ccccc1Cl)c1nc(-c2ccc(OC)cc2)cs1 | 0.77% | inactive |
| COc1cccc(-n2c(SCC(=O)Nc3ccc4c(c3)CCC4)nc3ccccc3c2=O)c1 | 26.8% [measured here: maximum CPE inhibition observed, at 20 µM, stronger effect = higher value] | inactive |
| COc1ccc(-c2csc(N(C(=O)c3ccccc3Cl)C(C)C)n2)cc1 | 1.92% | inactive |
